Measurements published in PubChem BioAssay (NCATS).
Where “and” joins values, the source holds several entries; their conditions need not be identical. Equal entries are not always repeated. Records with an inconclusive call do not appear. Entries that show only a call come without a potency. Calls of active or inactive are those of the source. The call rests on the fitted dose curve; in most records, active means well fitted cell-killing curve with a large enough effect; inconclusive means small, poorly fitted or top-dose-only effect; inactive means no such curve, though single readings can be large or run the other way.

Assay: qHTS of pediatric cancer cell lines to identify multiple opportunities for drug repurposing: Confirmatory screen for Rh41 cells (AID 1347123);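 further: 48 h compound exposure; nearly all actives have a fitted effect of over 60% in size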
Conditions: Rh41 rhabdomyosarcoma cells, viability/cytotoxicity qHTS; series mostly up to 45.9 µM
Description: Drug repurposing or repositioning has been offered as a strategy for drug development in oncology programs. This approach has special potential for childhood cancers and other rare or orphan diseases, where the expected return on new drug development has been a disincentive to pharmaceuticals.
In this project we exploit the poly-pharmacology of drugs to discover new indications via phenotypic screening of a panel of 19 well-characterized cell lines derived from solid tumors seen in children and adolescents. The goal is to identify approved drugs with previously unrecognized anticancer properties that has the potential to reveal new mechanisms and biological processes involved in carcinogenesis or drug resistance. We employed a titration-based paradigm (quantitative high-throughput screening or qHTS), where all compounds were tested at multiple concentrations for their effect on cell viability. Concentration-response curves (CRCs) were derived directly from the primary screen, and both potency and efficacy values were used to identify compounds with robust bioactivity profiles. We screened the NIH Chemical Genomics Center (NCGC) Pharmaceutical Collection (NPC) and Mechanism Interrogation Plate (MIPE) small molecule collections of approved and investigational compounds against these cell lines; and measured metabolically active cells after 48 hours of compound treatment as a proxy for cell viability.
Assay Submitter: Nathalia J. Martinez, National Center for Advancing Translational Sciences, National Institutes of Health, Rockville, MD, USA; email: natalia.martinez@nih.gov
[1] Shen, M et al. Quantitative high-throughput phenotypic screening of pediatric cancer cell lines identifies multiple opportunities for drug repurposing. Oncotarget 2017 Dec 19;9(4):4758-4772. PMID 29435139.
The cells were obtained from University of North Carolina (UNC), Pediatric Preclinical Testing Program (PPT), and Coriell Institute (CI).
qHTS cell viability assay:
Cells were assayed in growth media at a density of 500-1,000 cells/well. Five microliters of cells were dispensed into 1,536-well, white, solid-bottom, TC-treated plates (Greiner Bio One) using a multidrop dispenser and incubated at 37 degrees C, 5% CO2, under a humidified atmosphere for 5 hours. Twenty-three nanoliters of compounds and controls (neutral control DMSO or positive control bortezomib at final concentration of 2.3 µM) were subsequently transferred by Kalypsys pintool. For primary screens, the MIPE collection was tested at 11-point dilutions (final concentrations range from 0.78 nM to 46 µM) and the NPC collection at 8-point dilutions (final concentrations range from 0.59 nM to 46 µM). Compounds tested in follow-up screens were assayed at 11-point dilutions. Cells were incubated for 48 hours, followed by addition of 3 µL of CellTiter-Glo (Promega). After a 15 min incubation at room temperature, samples were analyzed for luminescence intensity using a ViewLux High-throughput CCD imager equipped with clear filters.
Potency means the concentration at half of the fitted maximal effect.

SMILES | Potency
COC(=O)Nc1nc2ccc(Sc3ccccc3)cc2[nH]1 | 1.17 µM (active)
CN(C)c1ccc(C(=C2C=CC(=[N+](C)C)C=C2)c2ccc(N(C)C)cc2)cc1 | 0.522 µM (active)
COc1cc2nc(N3CCCN(C)CC3)nc(NC3CCN(Cc4ccccc4)CC3)c2cc1OC | 0.261 µM (active)
Nc1[nH]c(=O)ncc1F | inactive
O=NN(CCCl)C(=O)NC1CCCCC1 | inactive
COc1ccc(C(=O)CC(=O)c2ccc(C(C)(C)C)cc2)cc1 | inactive
COc1nc(N)nc2c1ncn2[C@@H]1O[C@H](CO)[C@@H](O)[C@@H]1O | 16.5 µM (active)
CC(=O)[C@H]1CC[C@H]2[C@@H]3CCC4=CC(=O)CC[C@]4(C)[C@H]3CC[C@]12C | 18.5 µM (active)
CC(C)(C#N)c1cc(Cn2cncn2)cc(C(C)(C)C#N)c1 | inactive
CC(C(=O)O)c1ccc2c(c1)CC(=O)c1ccccc1S2 (stereo not drawn) | inactive
C[C@@H](CN1CC(=O)NC(=O)C1)N1CC(=O)NC(=O)C1 | inactive
C[C@@H]1C[C@H]2[C@@H]3CCC4=CC(=O)C=C[C@]4(C)[C@@]3(Cl)[C@@H](O)C[C@]2(C)[C@@]1(OC(=O)c1ccco1)C(=O)CCl | 1.04 µM (active)
COc1cc2c(Nc3ccc(Br)cc3F)ncnc2cc1OCC1CCN(C)CC1 | 16.5 µM (active)
Cn1nnc2c(C(N)=O)ncn2c1=O | inactive
CC(C)NCC(O)c1ccc(NS(C)(=O)=O)cc1 (stereo not drawn) | inactive
CN1CCCC(n2nc(Cc3ccc(Cl)cc3)c3ccccc3c2=O)CC1 (stereo not drawn) | 8.27 µM (active)
COC(=O)Nc1nc2ccc(S(=O)c3ccccc3)cc2[nH]1 (stereo not drawn) | 1.04 µM (active)

SMILES | Potency
CCC(=O)O[C@]1(C(=O)SCF)[C@H](C)C[C@H]2[C@@H]3C[C@H](F)C4=CC(=O)C=C[C@]4(C)[C@@]3(F)[C@@H](O)C[C@@]21C | inactive
CCOC(=O)[C@H](CCc1ccccc1)N[C@H]1CS[C@H](c2cccs2)CN(CC(=O)O)C1=O | inactive
CNS(=O)(=O)CCc1ccc2[nH]cc(C3CCN(C)CC3)c2c1 | inactive
Oc1c(Cl)cc(Cl)c2cccnc12 | 14.7 µM (active)
Nc1nc(N)c2nc(CNc3ccc(C(=O)NC(CCC(=O)O)C(=O)O)cc3)cnc2n1 (stereo not drawn) | inactive
CC1CC2C3CCC4=CC(=O)C=C[C@]4(C)[C@@]3(F)[C@@H](O)C[C@]2(C)[C@@]1(O)C(=O)CO (stereo partly drawn) | inactive
NC(=O)c1cccnc1 | inactive
O=S(=O)(O)CCS | inactive
COc1ccc(-c2ccc3cc(C(=O)O)ccc3c2)cc1C12CC3CC(CC(C3)C1)C2 | inactive
CC(C)(C)C(=O)OCOP(=O)(COCCn1cnc2c(N)ncnc21)OCOC(=O)C(C)(C)C | 20.8 µM (active)
CS(=O)(=O)c1ccc([C@@H](O)[C@@H](CO)NC(=O)C(Cl)Cl)cc1 | inactive
CCc1c2c(nc3ccc(OC(=O)N4CCC(N5CCCCC5)CC4)cc13)-c1cc3c(c(=O)n1C2)COC(=O)[C@]3(O)CC | 4.14 µM (active)
CO[C@@]12[C@H](COC(N)=O)C3=C(C(=O)C(C)=C(N)C3=O)N1C[C@@H]1N[C@@H]12 | 7.37 µM (active)
CCC(=O)O[C@]1(C(=O)CCl)[C@@H](C)C[C@H]2[C@@H]3CCC4=CC(=O)C=C[C@]4(C)[C@@]3(F)[C@@H](O)C[C@@]21C | 26.1 µM (active)
CNNCc1ccc(C(=O)NC(C)C)cc1 | inactive
Nc1nc(=S)c2[nH]cnc2[nH]1 | 14.7 µM (active) and 13.1 µM (active)
